Experimental data published in PubChem BioAssay (NCATS).
“And” between values parts separate entries of the source, which are not always exact repeats. Equal entries are not always repeated. Inconclusive results are not listed. Where a call stands in place of a potency, no number is given. The source made the active and inactive calls. Unless noted, calls follow the shape of the dose curve; as a rule, active = well fitted curve in the direction sought with a large enough effect; inconclusive = small, poorly fitted or top-dose-only effect, or another doubt; inactive = no such curve, though single readings can be large; an effect the other way counts as inactive or inconclusive.

Columns and labels:
[1] = Cell Viability - BJ (AID 421; calls by dose curve;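 also: potency is read from the fitted curve at half-maximal effect; cells exposed to compound for 40 hours at 37 °C before readout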); settings: BJ fibroblast viability, qHTS
How it was run: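 Cytotoxicity as drop in intracellular ATP (CellTiter-Glo, 20 min RT) after 40 hr compound exposure of BJ fibroblasts at 37 °C. Titrations scaled between DMSO and 100 uM tamoxifen, Hill-fitted for AC50.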

[2] = Cell Viability - SK-N-SH (AID 435; calls by dose curve;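 also: potency is read from the fitted curve at half-maximal effect; compound exposure lasted 40 h at 37 °C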); settings: SK-N-SH neuroblastoma cell viability qHTS
How it was run: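 Luminescent ATP signal served as the viability read-out after 40 hours of compound treatment of human neuroblastoma SK-N-SH cells. Concentration-response data, scaled between DMSO and 100 uM tamoxifen, gave AC50 values by standard Hill modeling.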

[3] = Cellular Toxicity (caspase-3) Renal Proximal Tubule (AID 667); settings: renal proximal tubule cells; at 91.7 µM (top of the series), primary cells freshly taken from rat, solvent-only wells 0%, staurosporine 100% unless noted;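 also: cells exposed to compound for 16 hours at 37 °C before detection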
How it was run: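 AC50 derived by standard Hill fit of concentration-response data, normalized between DMSO basal and 10 uM staurosporine as 100% stimulation. Cells: primary rat kidney proximal tubule, 16 h treatment at 37 °C.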

[4] = target: Bile acid receptor (Homo sapiens) (UniProt Q96RI1); assay: qHTS assay for small molecule antagonists of farnesoid X receptor signaling (AID 588526; calls by dose curve)
Chain of Bile acid receptor (Homo sapiens) (Q96RI1 whole entry, looked up): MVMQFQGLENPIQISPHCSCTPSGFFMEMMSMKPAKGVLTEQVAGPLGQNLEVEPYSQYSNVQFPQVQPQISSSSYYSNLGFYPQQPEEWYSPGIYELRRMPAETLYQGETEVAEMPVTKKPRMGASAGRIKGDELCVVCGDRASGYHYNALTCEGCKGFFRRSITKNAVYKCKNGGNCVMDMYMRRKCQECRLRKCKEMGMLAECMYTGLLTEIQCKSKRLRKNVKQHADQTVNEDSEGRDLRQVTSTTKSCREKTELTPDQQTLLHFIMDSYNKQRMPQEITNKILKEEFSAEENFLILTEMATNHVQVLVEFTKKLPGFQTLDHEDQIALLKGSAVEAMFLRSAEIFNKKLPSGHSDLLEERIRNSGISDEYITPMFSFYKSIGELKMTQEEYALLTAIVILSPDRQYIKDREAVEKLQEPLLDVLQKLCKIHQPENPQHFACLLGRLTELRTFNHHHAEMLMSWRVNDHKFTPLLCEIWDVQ
How it was run: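 Antagonist mode: titrated compounds tested against chenodeoxycholic acid stimulation (normalized to 50 uM CDCA and DMSO) in GeneBLAzer HEK293T cells for 16 h. Beta-lactamase read by CCF4 fluorescence; IC50 from Hill fits.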

[5] = qHTS assay for small molecule antagonists of peroxisome proliferator-activated receptor delta signaling (AID 588535); settings: HEK293T PPARd-UAS-bla, beta-lactamase FRET ratio, 18 h; 460 nm channel;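 also: cells co-treated with a PPAR-delta agonist as stimulator during compound exposure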
How it was run: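 Fluorescence from CCF4-loaded GeneBLAzer PPAR-delta-UAS-bla HEK293T cells (2 hrs RT loading) quantified reporter inhibition after an 18 hr, 37 C compound exposure across a titration.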

[6] = target: Peroxisome proliferator-activated receptor gamma (Homo sapiens) (UniProt P37231); assay: qHTS assay for small molecule antagonists of peroxisome proliferator-activated receptor gamma signaling (AID 588537; active = well fitted inhibition curve with a large enough effect in the signal ratio, with a control signal flat, not every such curve was filed as active; the % refers to the signal ratio;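 also: reporter cells co-stimulated with 50 nM rosiglitazone agonist during compound treatment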)
Chain of Peroxisome proliferator-activated receptor gamma (Homo sapiens) (P37231 whole entry, looked up): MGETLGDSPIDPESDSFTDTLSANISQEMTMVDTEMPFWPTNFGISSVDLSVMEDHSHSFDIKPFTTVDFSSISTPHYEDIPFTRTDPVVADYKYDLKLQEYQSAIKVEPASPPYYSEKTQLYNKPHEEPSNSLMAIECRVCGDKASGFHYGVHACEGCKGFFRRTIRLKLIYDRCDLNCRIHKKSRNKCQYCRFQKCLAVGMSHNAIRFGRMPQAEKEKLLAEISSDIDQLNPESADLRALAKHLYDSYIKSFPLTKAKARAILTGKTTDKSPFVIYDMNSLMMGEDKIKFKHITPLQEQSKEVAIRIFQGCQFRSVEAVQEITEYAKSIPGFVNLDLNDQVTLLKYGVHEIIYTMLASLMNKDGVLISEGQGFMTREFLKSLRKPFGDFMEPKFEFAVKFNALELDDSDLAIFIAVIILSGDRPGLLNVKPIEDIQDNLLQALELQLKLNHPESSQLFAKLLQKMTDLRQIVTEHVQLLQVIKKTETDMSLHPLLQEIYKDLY
How it was run: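 Fluorescence at 460 and 530 nm (405 nm excitation) reported beta-lactamase cleavage of CCF4 after 2 h room-temperature loading. HEK293 reporter cells in 1% charcoal/dextran-treated FBS had received compound and rosiglitazone for 16 h.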

[7] = target: Retinoic acid receptor RXR-alpha (Homo sapiens) (UniProt P19793); assay: qHTS assay for small molecule antagonists of retinoid X receptor alpha signaling (AID 588546; active = well fitted inhibition curve with a large enough effect in the signal ratio, with a control signal flat, not every such curve was filed as active; the % refers to the signal ratio;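 also: cells stimulated with 9-cis-retinoic acid as agonist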); settings: HEK293T RXRa-UAS-bla, beta-lactamase ratio, antagonist mode
Chain of Retinoic acid receptor RXR-alpha (Homo sapiens) (P19793 whole entry, looked up): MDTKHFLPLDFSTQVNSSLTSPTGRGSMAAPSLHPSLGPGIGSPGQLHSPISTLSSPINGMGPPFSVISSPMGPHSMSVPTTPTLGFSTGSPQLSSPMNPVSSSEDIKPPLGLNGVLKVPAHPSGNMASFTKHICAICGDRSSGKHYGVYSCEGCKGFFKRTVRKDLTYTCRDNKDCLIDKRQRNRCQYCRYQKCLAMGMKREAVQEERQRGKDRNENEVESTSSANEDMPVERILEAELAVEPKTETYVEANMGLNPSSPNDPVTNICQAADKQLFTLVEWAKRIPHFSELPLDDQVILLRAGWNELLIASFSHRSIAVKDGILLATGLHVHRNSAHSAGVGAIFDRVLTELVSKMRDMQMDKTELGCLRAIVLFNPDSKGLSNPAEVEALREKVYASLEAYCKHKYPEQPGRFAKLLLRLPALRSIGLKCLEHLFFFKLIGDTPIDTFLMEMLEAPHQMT
How it was run: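 Beta-lactamase reporter inhibition, read as CCF4 fluorescence ratio (ex 405, em 460/530 nm) after 2 h at RT. HEK293T UAS-bla cells, 2500/well, were stimulated with 9-cis-RA at 500 or 100 nM final alongside test compound for 18 h at 37 C.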

[8] = qHTS assay for small molecule activators of the nuclear factor-kappa B (NF-kB) signaling pathway (AID 651749; active = well fitted activation curve with a large enough effect in the signal ratio; the % refers to the signal ratio); settings: NF-kB-bla ME-180 cells, beta-lactamase FRET ratio, 16 h; activation: stronger effect = higher value
How it was run: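 In this qHTS format, compounds acting as activators increase NF-kB-driven beta-lactamase in ME-180 cells, measured as disrupted FRET after 16 hr exposure at 37C and 5% CO2.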

[9] = qHTS assay for cell viability of the p53RE-bla HCT-116 cell line (AID 743292); also: nearly all actives have a fitted effect of over 55% in size
How it was run: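 Compound-exposed HCT-116 (p53RE-bla) cells, 4,000 per well, were kept 16 h at 37 C following a 5 h preincubation. Cell number was estimated from total ATP by CellTiter-Glo luminescence read after 30 min at room temperature.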

[10] = KB-8-5-11 P-gp reporter qHTS against the NCATS DSHEA and TCM libraries (AID 1919977)
How it was run: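 KB-8-5-11, 500 cells/well, DMEM/10% FBS without colchicine; 4 h attach; cpd titrations, 72 h, 37C/5% CO2; CellTiter-Glo, 30 min RT, luminescence.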

[11] = Cellular Toxicity (caspase-3) Mesangial (AID 660);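 also: combined caspase 3 and 7 activity read by Caspase-Glo luminescence; cells exposed to compound for 16 h before the caspase read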
How it was run: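 Caspase 3/7 activation measured by Caspase-Glo 3/7 luminescence (20 min, room temperature) following 16 h exposure of mesangial cells (1000/well); AC50 from Hill-equation fit, normalized to DMSO and 100 uM tamoxifen.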

[12] = Cell Viability - LYMP2-001 (AID 921); also: nearly all actives have a fitted effect of over 70% in size
How it was run: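 Steps: seed 2500 lymphoblastoid cells/well; 5 hr, 37 C; add compound; 24 hr, 37 C; CellTiter-Glo reagent, 30 min room temperature; read luminescence. Concentration-response modeled by Hill equation for AC50.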

[13] = MultiTox-Fluor Cytotoxicity Assay - LYMP1-003 - Live Cells (AID 962);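 also: cytotoxic hits lower the live-cell protease signal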
How it was run: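 Live-cell protease activity (GF-AFC substrate, 405/510 nm, 60 min at room temperature) after 16 h, 37 C compound exposure of human lymphoblastoid LYMP1-003 cells; concentration-response fitted to the Hill equation for AC50.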

[14] = Cell Viability - LYMP1-003 - Assay at 24 hr (AID 963)
How it was run: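 Concentration-response qHTS: ATP loss measured by CellTiter-Glo luminescence after 24 h compound exposure at 37 C. Cells were LYMP1-003 human lymphoblastoid, 2500 per well. AC50 derived via standard Hill equation modeling.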

[15] = Cell Viability - LYMP2-015 (AID 971); also: nearly all actives have a fitted effect of over 55% in size
How it was run: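 Cytotoxicity readout: decrease in intracellular ATP (CellTiter-Glo luminescence) in 2500 LYMP2-015 lymphoblastoid cells/well after 24 h compound exposure at 37 C. Concentration-response data fitted with the standard Hill equation to give AC50.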

[16] = Cell Viability - LYMP2-010 (AID 981); also: nearly all actives have a fitted effect of over 55% in size; also: potency is read from the fitted curve at half-maximal effect
How it was run: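 CellTiter-Glo ATP luminescence measured cytotoxicity after 24 h compound exposure at 37 C. LYMP2-010 cells were seeded at 2500/well, with tetraoctylammonium bromide as control; concentration-response curves gave AC50 values by the Hill equation.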

[17] = Cell Viability - LYMP2-022 (AID 987); also: nearly all actives have a fitted effect of over 55% in size
How it was run: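 Cytotoxicity read as decreased cellular ATP (CellTiter-Glo luminescence, 30 min room temperature) after 24 hours compound exposure of 2500 lymphoblastoid LYMP2-022 cells/well at 37 C. Concentration-response data fitted with standard Hill equation for AC50.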

[18] = target: Peroxisome proliferator-activated receptor alpha (Homo sapiens) (UniProt Q07869); assay: qHTS assay for small molecule agonists of the peroxisome proliferator-activated receptor alpha (PPARalpha) signaling pathway (AID 651778); settings: PathHunter PPARalpha complementation, chemiluminescence, 6 h; stronger effect = higher value
Chain of Peroxisome proliferator-activated receptor alpha (Homo sapiens) (Q07869 whole entry, looked up, the tested form may be a part): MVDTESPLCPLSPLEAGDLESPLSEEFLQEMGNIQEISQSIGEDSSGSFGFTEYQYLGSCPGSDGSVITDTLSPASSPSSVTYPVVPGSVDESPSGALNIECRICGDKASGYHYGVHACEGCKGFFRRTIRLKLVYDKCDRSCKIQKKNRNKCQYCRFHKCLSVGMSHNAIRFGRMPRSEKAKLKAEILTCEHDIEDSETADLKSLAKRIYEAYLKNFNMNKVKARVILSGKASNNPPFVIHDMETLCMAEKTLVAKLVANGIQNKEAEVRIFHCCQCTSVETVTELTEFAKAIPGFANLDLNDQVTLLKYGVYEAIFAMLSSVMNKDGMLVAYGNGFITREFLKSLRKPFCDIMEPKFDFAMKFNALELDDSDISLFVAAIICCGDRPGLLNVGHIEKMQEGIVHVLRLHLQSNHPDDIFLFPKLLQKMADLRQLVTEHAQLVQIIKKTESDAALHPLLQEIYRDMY
How it was run: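 Enzyme-fragment complementation assay in which ligand-bound PPARalpha translocates and forms an active enzyme that generates chemiluminescence. Cells were plated overnight, exposed to compound for 6 hr at 37 C, and then given detection reagent for 60 min at room temperature.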

[19] = target: Glucocorticoid receptor (Homo sapiens) (UniProt P04150); assay: qHTS assay for small molecule agonists of glucocorticoid receptor signaling (AID 588532; active = well fitted curve in the direction sought with a large enough effect in the signal ratio, with a control signal flat; the % refers to the signal ratio); settings: HeLa MMTV-bla, beta-lactamase ratio, agonist, 18 h; stronger effect = higher value; percent of dexamethasone control, DMSO zero
Chain of Glucocorticoid receptor (Homo sapiens) (P04150 whole entry, looked up): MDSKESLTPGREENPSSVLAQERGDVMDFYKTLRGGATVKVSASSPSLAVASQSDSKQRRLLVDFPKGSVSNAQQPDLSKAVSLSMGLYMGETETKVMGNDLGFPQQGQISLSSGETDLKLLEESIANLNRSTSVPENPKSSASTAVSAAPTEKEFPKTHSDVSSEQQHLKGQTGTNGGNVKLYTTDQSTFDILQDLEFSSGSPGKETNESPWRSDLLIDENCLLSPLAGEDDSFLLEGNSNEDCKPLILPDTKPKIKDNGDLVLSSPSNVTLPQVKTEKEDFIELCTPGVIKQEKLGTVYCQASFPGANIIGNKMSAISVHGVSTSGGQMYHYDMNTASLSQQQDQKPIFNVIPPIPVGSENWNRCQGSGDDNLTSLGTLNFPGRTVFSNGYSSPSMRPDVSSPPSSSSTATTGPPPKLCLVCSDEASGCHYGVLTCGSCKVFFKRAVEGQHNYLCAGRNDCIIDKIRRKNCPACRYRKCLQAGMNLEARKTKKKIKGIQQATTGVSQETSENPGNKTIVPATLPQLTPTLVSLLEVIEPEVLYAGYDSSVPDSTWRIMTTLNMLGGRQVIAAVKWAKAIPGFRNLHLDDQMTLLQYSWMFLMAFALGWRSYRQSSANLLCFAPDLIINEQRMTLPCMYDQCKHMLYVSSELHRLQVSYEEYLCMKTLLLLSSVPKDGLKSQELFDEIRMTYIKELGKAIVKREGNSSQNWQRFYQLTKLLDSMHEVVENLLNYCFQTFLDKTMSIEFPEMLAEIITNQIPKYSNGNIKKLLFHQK
How it was run: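 HeLa GRE-bla reporter cells; 18 h compound exposure at 37 C; 2 h CCF4 loading at room temperature; fluorescence at 460 and 530 nm; EC50 by Hill equation.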

[20] = Cell Viability - LYMP2-012 (AID 982)

SMILES: c1ccc(-c2ccccc2)cc1
- Potency [1]: > 92 µM (inactive)
- Potency [2]: > 92 µM (inactive)
- caspase-3 activation [3]: -8.06% (inactive)
- outcome [4]: inactive
- max response [5]: -1.97% and 13.4%
- Potency [6]: inactive
- max response [7]: -4.53% (inactive) and 7.05% (inactive)
- activation [8]: 0.41% (inactive) and 0.224% (inactive)
- Potency [9]: inactive

SMILES: COC1=C(OC)C(=O)C(C/C=C(\C)CC/C=C(\C)CC/C=C(\C)CC/C=C(\C)CC/C=C(\C)CC/C=C(\C)CC/C=C(\C)CC/C=C(\C)CC/C=C(\C)CCC=C(C)C)=C(C)C1=O
- Potency [10]: inactive

SMILES: C=CC1CC=CCC1 (configuration not stated)
- Potency [1]: > 92 µM (inactive)
- Potency [2]: > 92 µM (inactive)
- outcome [11]: inactive
- caspase-3 activation [3]: 5.69% (inactive)
- Potency [12]: inactive
- Potency [13]: inactive
- Potency [14]: inactive
- Potency [15]: inactive
- Potency [16]: 39.8 µM (active)
- outcome [4]: inactive
- max response [5]: 33.6% and -2.58%
- Potency [6]: inactive
- max response [7]: 12.3% (inactive) and -16.5% (inactive)
- activation [8]: 0.91% (inactive) and -0.814% (inactive)
- Potency [9]: inactive

SMILES: O=C(/C=C/c1ccc(O)c(O)c1)O[C@@H]1CC(O)(C(=O)O)C[C@@H](OC(=O)/C=C/c2ccc(O)c(O)c2)C1O (some centres not stated)
- Potency [10]: inactive

SMILES: C=C1C[C@]23CC[C@H]4[C@@](C)(CCC[C@@]4(C)C(=O)O)[C@@H]2CC[C@@]1(O[C@@H]1O[C@H](CO)[C@@H](O)[C@H](O)[C@H]1O[C@@H]1O[C@H](CO)[C@@H](O)[C@H](O)[C@H]1O)C3
- Potency [10]: inactive

SMILES: Oc1cccc(O)c1O
- Potency [10]: inactive

SMILES: C=C(C)[C@H]1CC=C(C)C(=O)C1
- Potency [10]: inactive

SMILES: Cc1c(C)c2c(c(C)c1O)CC[C@@](C)(CCC[C@H](C)CCC[C@H](C)CCCC(C)C)O2
- Potency [10]: inactive

SMILES: CCCCC[C@H](O)CC(=O)CCc1ccc(O)c(OC)c1
- Potency [10]: inactive

SMILES: CC(C)=CCCC(C)(OC1OC(COC2OC(CO)C(O)C2O)C(O)C(O)C1O)C1CCC2(C)C1C(O)CC1C3(C)CCC(OC4OC(CO)C(O)C(O)C4OC4OC(CO)C(O)C(O)C4O)C(C)(C)C3CCC12C (configuration not stated)
- Potency [10]: inactive

SMILES: CCCCCCCCCCCCCC(=O)O
- Potency [10]: inactive

SMILES: CC(C)=CCC[C@](C)(OC1OC(COC2OCC(O)C(O)C2O)C(O)C(O)C1O)[C@H]1CC[C@]2(C)[C@@H]1[C@H](O)C[C@@H]1[C@@]3(C)CC[C@H](OC4OC(CO)C(O)C(O)C4OC4OC(CO)C(O)C(O)C4O)C(C)(C)[C@@H]3CC[C@]12C (some centres not stated)
- Potency [10]: inactive

SMILES: CCC(/C=C/[C@@H](C)[C@H]1CCC2C3CC=C4C[C@@H](O)CC[C@]4(C)C3CC[C@@]21C)C(C)C (some centres not stated)
- Potency [10]: inactive

SMILES: CC1=CCC2CC1C2(C)C (configuration not stated)
- Potency [10]: inactive

SMILES: CCCCCC(=O)O
- Potency [10]: inactive

SMILES: Cc1ccc([N+](=O)[O-])cc1C
- Potency [1]: > 92 µM (inactive)
- Potency [2]: > 92 µM (inactive)
- Potency [15]: inactive
- Potency [17]: inactive
- outcome [4]: inactive
- max response [5]: -1.38%
- Potency [6]: inactive
- activation [8]: 0.21% (inactive) and 0.188% (inactive)
- max response [18]: -4.21% (inactive) and -1.01% (inactive)

SMILES: O=NN(c1ccccc1)c1ccccc1
- Potency [1]: > 92 µM (inactive)
- Potency [2]: > 92 µM (inactive)
- Potency [13]: inactive
- Potency [16]: inactive
- Potency [17]: inactive
- outcome [4]: inactive
- activation [19]: -1.26% (inactive) and -2.24% (inactive)
- max response [5]: 35.3%
- Potency [6]: inactive
- max response [7]: -2.47% (inactive) and 4.6% (inactive)
- max response [18]: 3.69% (inactive) and -0.619% (inactive)
- Potency [9]: inactive

SMILES: O=C(Cl)/C=C/C(=O)Cl
- Potency [1]: > 92 µM (inactive)
- Potency [2]: > 92 µM (inactive)
- outcome [11]: inactive
- caspase-3 activation [3]: -3.63% (inactive)
- Potency [12]: inactive
- Potency [16]: inactive
- Potency [20]: inactive
- Potency [17]: inactive
- outcome [4]: inactive
- Potency [6]: inactive
- activation [8]: 2.63% (inactive)
- max response [18]: -3.04% (inactive)
- Potency [9]: inactive

SMILES: CCCCCCCC/C=C\CCCCCCCCCCCC(=O)O
- Potency [10]: inactive
